In ChEMBL document CHEMBL1961873, “Compounds: GSK PKIS; Assays: Nanosyn kinase panel” (2012):

How the values were obtained:
[1] = target: Ribosomal protein S6 kinase alpha-6 (Homo sapiens) (UniProt Q9UK32); details: at 1 µM;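 further: each value is a mean inhibition of RSK4 from a GSK PKIS panel screen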
[2] = target: T1, Serine/threonine-protein kinase Sgk1 (Homo sapiens) (UniProt O00141); details: at 0.1 µM
T1 sequence (whole entry): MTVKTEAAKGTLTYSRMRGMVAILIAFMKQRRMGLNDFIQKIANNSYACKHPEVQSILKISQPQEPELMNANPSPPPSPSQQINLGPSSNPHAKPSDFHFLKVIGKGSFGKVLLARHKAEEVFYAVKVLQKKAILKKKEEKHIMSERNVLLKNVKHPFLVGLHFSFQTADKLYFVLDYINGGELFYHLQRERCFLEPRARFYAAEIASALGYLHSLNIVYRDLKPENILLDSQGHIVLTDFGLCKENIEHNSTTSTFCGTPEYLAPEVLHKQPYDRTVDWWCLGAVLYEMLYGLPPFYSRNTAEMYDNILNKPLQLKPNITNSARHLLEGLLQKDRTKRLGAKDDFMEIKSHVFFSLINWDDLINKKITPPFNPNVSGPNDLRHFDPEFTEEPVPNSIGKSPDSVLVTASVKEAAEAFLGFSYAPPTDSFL

[3] = target: T1, Serine/threonine-protein kinase Sgk1 (Homo sapiens); details: at 1 µM
[4] = target: T2, Serine/threonine-protein kinase Sgk2 (Homo sapiens) (UniProt Q9HBY8); details: at 0.1 µM
T2 sequence (whole entry): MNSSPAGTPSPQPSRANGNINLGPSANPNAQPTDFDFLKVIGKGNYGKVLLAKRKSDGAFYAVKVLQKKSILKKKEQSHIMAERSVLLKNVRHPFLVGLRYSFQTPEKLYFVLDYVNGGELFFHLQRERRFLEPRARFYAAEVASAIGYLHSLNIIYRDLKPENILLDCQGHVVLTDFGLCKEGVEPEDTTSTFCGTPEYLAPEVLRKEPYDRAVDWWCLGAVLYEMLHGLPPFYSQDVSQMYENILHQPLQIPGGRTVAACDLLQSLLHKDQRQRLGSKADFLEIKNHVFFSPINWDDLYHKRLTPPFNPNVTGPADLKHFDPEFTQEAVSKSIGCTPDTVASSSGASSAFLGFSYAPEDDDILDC

[5] = target: T2, Serine/threonine-protein kinase Sgk2 (Homo sapiens); details: at 1 µM
[6] = target: T3, Serine/threonine-protein kinase Sgk3 (Homo sapiens) (UniProt Q96BR1); details: at 0.1 µM
T3 sequence (whole entry): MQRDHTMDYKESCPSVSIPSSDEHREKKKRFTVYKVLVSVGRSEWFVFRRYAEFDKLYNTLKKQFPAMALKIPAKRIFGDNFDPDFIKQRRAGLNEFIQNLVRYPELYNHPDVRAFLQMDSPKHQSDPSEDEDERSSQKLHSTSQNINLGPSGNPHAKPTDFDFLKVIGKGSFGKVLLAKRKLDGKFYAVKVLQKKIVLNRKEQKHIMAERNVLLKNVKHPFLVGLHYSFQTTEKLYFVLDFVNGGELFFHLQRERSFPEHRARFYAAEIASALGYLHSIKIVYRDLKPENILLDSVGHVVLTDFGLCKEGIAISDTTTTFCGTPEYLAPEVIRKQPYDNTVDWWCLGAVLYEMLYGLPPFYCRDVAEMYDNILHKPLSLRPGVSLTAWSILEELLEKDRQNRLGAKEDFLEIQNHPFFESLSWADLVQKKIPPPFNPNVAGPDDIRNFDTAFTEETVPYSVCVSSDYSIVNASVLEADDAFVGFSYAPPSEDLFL

[7] = target: T3, Serine/threonine-protein kinase Sgk3 (Homo sapiens); details: at 1 µM
[8] = target: 5'-AMP-activated protein kinase catalytic subunit alpha-1 (Homo sapiens) (UniProt Q13131); details: at 0.1 µM
Chain of 5'-AMP-activated protein kinase catalytic subunit alpha-1 (Homo sapiens) (Q13131 whole entry, looked up): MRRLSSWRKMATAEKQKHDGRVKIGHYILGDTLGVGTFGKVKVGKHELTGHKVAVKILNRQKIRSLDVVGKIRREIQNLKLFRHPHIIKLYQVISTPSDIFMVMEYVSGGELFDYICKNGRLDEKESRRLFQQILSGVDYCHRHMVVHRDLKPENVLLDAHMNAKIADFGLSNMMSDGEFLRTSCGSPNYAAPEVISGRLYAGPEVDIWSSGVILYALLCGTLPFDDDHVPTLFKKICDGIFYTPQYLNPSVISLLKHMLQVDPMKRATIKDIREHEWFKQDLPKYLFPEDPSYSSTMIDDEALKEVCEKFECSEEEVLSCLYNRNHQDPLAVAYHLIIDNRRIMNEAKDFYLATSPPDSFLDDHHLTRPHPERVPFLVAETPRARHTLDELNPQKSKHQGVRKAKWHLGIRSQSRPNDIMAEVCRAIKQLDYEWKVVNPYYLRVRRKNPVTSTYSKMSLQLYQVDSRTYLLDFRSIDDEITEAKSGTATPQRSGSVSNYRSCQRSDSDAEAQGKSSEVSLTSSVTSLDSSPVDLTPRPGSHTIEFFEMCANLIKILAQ

[9] = target: 5'-AMP-activated protein kinase catalytic subunit alpha-1 (Homo sapiens) (UniProt Q13131); details: at 1 µM
[10] = target: 5'-AMP-activated protein kinase catalytic subunit alpha-2 (Homo sapiens) (UniProt P54646); details: at 0.1 µM
Chain of 5'-AMP-activated protein kinase catalytic subunit alpha-2 (Homo sapiens) (P54646 whole entry, looked up): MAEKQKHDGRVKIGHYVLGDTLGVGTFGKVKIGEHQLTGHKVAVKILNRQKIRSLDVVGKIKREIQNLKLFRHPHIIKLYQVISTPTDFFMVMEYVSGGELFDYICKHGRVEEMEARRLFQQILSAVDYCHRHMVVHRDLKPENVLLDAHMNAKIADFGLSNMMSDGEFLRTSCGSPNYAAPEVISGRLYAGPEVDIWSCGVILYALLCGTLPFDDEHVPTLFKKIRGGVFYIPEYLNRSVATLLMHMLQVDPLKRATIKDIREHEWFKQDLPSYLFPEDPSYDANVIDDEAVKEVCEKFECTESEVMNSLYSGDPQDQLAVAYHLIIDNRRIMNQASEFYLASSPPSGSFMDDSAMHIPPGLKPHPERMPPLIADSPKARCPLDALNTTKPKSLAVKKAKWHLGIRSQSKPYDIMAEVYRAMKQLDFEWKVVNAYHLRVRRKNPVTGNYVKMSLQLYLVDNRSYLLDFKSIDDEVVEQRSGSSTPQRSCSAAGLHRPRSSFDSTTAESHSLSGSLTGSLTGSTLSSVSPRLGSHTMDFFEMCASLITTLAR

[11] = target: 5'-AMP-activated protein kinase catalytic subunit alpha-2 (Homo sapiens) (UniProt P54646); details: at 1 µM
[12] = target: T4, NUAK family SNF1-like kinase 1 (Homo sapiens) (UniProt O60285); details: at 0.1 µM
T4 sequence (whole entry): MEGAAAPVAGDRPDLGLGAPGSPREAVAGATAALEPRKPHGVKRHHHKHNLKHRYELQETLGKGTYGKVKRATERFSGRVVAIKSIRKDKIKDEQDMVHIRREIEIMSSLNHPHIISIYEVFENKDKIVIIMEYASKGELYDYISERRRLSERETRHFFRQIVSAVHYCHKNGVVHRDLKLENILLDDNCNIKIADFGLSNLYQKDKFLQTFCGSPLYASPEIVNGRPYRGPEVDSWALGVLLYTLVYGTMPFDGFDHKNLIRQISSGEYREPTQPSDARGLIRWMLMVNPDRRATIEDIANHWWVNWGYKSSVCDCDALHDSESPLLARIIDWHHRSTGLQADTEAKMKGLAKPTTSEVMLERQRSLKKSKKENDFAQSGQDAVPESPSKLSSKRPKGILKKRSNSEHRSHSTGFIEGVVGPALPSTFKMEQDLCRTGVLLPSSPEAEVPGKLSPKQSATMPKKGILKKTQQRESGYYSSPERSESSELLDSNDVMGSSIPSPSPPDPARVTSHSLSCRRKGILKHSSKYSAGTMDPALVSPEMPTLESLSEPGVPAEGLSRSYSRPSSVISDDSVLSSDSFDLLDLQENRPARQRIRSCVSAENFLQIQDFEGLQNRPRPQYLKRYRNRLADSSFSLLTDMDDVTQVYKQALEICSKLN

[13] = target: T4, NUAK family SNF1-like kinase 1 (Homo sapiens); details: at 1 µM
[14] = target: T5, Serine/threonine-protein kinase BRSK1 (Homo sapiens) (UniProt Q8TDC3); details: at 0.1 µM
T5 sequence (whole entry): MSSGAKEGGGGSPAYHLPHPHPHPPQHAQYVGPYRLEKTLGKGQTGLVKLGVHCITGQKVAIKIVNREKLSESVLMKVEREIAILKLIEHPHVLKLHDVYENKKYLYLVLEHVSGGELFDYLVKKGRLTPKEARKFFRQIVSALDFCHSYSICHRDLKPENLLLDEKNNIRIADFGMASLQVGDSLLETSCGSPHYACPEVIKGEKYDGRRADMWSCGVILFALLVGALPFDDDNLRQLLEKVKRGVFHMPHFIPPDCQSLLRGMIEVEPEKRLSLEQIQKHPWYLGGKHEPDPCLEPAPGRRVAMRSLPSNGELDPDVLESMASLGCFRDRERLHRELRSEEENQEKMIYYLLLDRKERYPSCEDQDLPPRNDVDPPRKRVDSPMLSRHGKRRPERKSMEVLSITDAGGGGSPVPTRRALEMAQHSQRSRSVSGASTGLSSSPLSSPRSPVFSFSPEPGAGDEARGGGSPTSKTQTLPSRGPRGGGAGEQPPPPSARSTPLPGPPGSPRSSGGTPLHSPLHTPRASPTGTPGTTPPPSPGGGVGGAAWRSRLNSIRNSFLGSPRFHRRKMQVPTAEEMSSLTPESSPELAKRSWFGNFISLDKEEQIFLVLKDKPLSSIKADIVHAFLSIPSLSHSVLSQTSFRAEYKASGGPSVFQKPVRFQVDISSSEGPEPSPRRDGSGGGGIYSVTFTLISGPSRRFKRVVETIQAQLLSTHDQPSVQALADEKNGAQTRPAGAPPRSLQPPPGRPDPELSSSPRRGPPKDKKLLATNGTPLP

[15] = target: T5, Serine/threonine-protein kinase BRSK1 (Homo sapiens); details: at 1 µM
[16] = target: T6, Serine/threonine-protein kinase BRSK2 (Homo sapiens) (UniProt Q8IWQ3); details: at 0.1 µM
T6 sequence (whole entry): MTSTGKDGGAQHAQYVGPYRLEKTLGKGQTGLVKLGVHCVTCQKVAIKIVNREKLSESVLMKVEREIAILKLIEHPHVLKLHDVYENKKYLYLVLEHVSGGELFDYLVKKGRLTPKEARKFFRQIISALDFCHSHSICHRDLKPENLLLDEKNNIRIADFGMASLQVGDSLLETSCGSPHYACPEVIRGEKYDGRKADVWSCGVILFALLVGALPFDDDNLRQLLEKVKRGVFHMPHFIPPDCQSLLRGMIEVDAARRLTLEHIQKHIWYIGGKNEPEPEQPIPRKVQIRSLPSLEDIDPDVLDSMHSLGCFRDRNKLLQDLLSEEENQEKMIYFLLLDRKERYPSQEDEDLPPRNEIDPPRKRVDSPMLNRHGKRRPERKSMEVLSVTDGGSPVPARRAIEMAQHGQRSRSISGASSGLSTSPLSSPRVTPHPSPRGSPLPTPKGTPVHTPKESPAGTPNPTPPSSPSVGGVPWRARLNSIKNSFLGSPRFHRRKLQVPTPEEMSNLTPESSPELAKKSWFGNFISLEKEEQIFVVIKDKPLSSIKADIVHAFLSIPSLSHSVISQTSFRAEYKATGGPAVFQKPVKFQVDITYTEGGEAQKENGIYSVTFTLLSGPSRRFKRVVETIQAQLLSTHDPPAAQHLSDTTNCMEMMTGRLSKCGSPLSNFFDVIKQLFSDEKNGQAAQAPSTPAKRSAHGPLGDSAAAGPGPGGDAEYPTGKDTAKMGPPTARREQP

[17] = target: T6, Serine/threonine-protein kinase BRSK2 (Homo sapiens); details: at 1 µM
[18] = target: Calcium/calmodulin-dependent protein kinase type 1D (Homo sapiens) (UniProt Q8IU85); details: at 0.1 µM
Chain of Calcium/calmodulin-dependent protein kinase type 1D (Homo sapiens) (Q8IU85 whole entry, looked up): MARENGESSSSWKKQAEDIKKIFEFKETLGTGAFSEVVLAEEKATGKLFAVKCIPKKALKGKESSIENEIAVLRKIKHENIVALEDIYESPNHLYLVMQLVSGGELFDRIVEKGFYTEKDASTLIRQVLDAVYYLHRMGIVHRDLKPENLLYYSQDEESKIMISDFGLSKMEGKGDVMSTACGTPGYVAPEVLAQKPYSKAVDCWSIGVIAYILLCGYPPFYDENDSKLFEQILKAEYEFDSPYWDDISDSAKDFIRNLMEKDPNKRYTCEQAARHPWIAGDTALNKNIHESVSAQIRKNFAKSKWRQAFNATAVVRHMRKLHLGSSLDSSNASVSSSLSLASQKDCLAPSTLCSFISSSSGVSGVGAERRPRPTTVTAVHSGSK

[19] = target: Calcium/calmodulin-dependent protein kinase type 1D (Homo sapiens) (UniProt Q8IU85); details: at 1 µM
[20] = target: Calcium/calmodulin-dependent protein kinase type II subunit alpha (Homo sapiens) (UniProt Q9UQM7); details: at 0.1 µM;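 further: reported values are averages (mean inhibition of CAMK2A)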
Chain of Calcium/calmodulin-dependent protein kinase type II subunit alpha (Homo sapiens) (Q9UQM7 whole entry): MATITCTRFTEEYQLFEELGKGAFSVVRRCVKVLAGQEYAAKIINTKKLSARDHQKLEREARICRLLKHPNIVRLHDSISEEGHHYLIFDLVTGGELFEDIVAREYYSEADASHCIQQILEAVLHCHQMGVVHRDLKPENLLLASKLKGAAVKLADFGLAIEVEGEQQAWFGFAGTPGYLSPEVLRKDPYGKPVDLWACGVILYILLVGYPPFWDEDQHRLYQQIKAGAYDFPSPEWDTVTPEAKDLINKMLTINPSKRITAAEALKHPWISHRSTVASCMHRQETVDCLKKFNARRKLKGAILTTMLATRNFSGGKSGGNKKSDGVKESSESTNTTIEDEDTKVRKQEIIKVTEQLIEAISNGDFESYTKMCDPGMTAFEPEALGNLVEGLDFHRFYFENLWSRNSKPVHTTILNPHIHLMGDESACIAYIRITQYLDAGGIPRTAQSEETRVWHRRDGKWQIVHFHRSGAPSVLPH

Chain of Ribosomal protein S6 kinase alpha-6 (Homo sapiens) (Q9UK32 whole entry): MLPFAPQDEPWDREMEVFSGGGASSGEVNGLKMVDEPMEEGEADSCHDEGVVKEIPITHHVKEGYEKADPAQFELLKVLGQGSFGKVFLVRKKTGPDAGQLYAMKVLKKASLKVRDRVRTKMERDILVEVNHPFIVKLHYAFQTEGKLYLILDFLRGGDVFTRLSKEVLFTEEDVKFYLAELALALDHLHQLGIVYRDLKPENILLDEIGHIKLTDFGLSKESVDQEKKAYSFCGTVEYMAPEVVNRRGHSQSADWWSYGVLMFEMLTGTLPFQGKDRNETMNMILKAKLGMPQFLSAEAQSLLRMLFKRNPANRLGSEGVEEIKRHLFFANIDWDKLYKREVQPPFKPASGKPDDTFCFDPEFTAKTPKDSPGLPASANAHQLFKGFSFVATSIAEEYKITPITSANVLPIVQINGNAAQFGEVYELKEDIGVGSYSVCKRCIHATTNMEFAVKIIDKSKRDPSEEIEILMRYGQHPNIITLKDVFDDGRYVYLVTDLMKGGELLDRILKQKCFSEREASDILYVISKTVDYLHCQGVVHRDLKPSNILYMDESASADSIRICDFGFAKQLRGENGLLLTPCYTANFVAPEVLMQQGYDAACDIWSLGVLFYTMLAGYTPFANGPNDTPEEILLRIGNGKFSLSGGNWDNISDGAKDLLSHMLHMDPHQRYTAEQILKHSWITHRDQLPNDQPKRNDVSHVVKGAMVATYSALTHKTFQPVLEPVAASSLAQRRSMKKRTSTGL

CS(=O)(=O)CCNCc1ccc(-c2ccc3ncnc(Nc4ccc(OCc5cccc(C(F)(F)F)c5)cc4)c3c2)o1
inhibition [1]: 1.68%
inhibition [2]: 2.43%
inhibition [3]: 1.63%
inhibition [4]: 4.41%
inhibition [5]: 2.6%
inhibition [6]: 3.89%
inhibition [7]: 2.45%
inhibition [8]: 1.06%
inhibition [9]: 5.76%
inhibition [10]: 6.24%
inhibition [11]: 3.3%
inhibition [12]: 0.13%
inhibition [13]: 6.75%
inhibition [14]: 4%
inhibition [15]: 4.04%
inhibition [16]: 4.95%
inhibition [17]: 9.19%
inhibition [18]: -0.93%
inhibition [19]: 0.88%
inhibition [20]: 1.38%

COC(=O)Nc1nc2cc(Oc3ccc(NC(=O)Nc4ccccc4)cc3)ccc2[nH]1
inhibition [1]: 0.36%
inhibition [2]: 2.77%
inhibition [3]: 5.31%
inhibition [4]: 0.16%
inhibition [5]: 3.69%
inhibition [6]: 3.38%
inhibition [7]: 5.17%
inhibition [8]: 2.62%
inhibition [9]: 2.79%
inhibition [10]: 0.01%
inhibition [11]: 0.9%
inhibition [12]: -0.53%
inhibition [13]: -0.72%
inhibition [14]: -0.86%
inhibition [15]: 0.34%
inhibition [16]: 0.79%
inhibition [17]: 2.06%
inhibition [18]: 0.99%
inhibition [19]: -1.18%
inhibition [20]: 2.23%

O=C(O[C@H]1CN[C@H](C#Cc2cc3ncnc(Nc4ccc5c(cnn5Cc5ccccc5)c4)c3s2)C1)N1CCOCC1
inhibition [1]: -1.11%
inhibition [2]: -0.09%
inhibition [3]: -1.15%
inhibition [4]: -1.55%
inhibition [5]: 4.74%
inhibition [6]: -2.07%
inhibition [7]: 0.07%
inhibition [8]: 1.24%
inhibition [9]: 3.86%
inhibition [10]: 2.29%
inhibition [11]: 3.11%
inhibition [12]: 3.37%
inhibition [13]: 4.34%
inhibition [14]: 0.74%
inhibition [15]: 2.54%
inhibition [16]: 1.3%
inhibition [17]: 3.58%
inhibition [18]: 0.26%
inhibition [19]: 1.04%
inhibition [20]: -0.77%

O=C(O[C@H]1CN[C@H](C#Cc2cc3ncnc(Nc4ccc5c(ccn5Cc5cc(F)ccc5F)c4)c3s2)C1)N1CCOCC1
inhibition [1]: 2.42%
inhibition [2]: 3.69%
inhibition [3]: 3.13%
inhibition [4]: 4.36%
inhibition [5]: 0.96%
inhibition [6]: 3.53%
inhibition [7]: 3.51%
inhibition [8]: 3.06%
inhibition [9]: 1.13%
inhibition [10]: 3.89%
inhibition [11]: 3.87%
inhibition [12]: 1.19%
inhibition [13]: 1.94%
inhibition [14]: 1.2%
inhibition [15]: 0.38%
inhibition [16]: 1.23%
inhibition [17]: 0.73%
inhibition [18]: 0.69%
inhibition [19]: 2.19%
inhibition [20]: 2.78%

CC1=C(C(=O)Nc2ccc3[nH]ncc3c2)C(c2ccc(F)cc2)N=C(c2ccc(C(F)(F)F)nc2)N1 (stereo not given)
inhibition [1]: 0.46%
inhibition [2]: 1.43%
inhibition [3]: 2.75%
inhibition [4]: 2.27%
inhibition [5]: 4.47%
inhibition [6]: 4.38%
inhibition [7]: 2.31%
inhibition [8]: 1.92%
inhibition [9]: 8.74%
inhibition [10]: 0.84%
inhibition [11]: 4.16%
inhibition [12]: 2.72%
inhibition [13]: -3.57%
inhibition [14]: 1.01%
inhibition [15]: 3.19%
inhibition [16]: 0.18%
inhibition [17]: 5.63%
inhibition [18]: 0.25%
inhibition [19]: 1.37%
inhibition [20]: 0.55%

FC(F)(F)CNc1nccc(-c2cnn3ncccc23)n1
inhibition [1]: 0.2%
inhibition [2]: 1.25%
inhibition [3]: 1.46%
inhibition [4]: 0%
inhibition [5]: 0.87%
inhibition [6]: 2.93%
inhibition [7]: 4.28%
inhibition [8]: 1.91%
inhibition [9]: 2.67%
inhibition [10]: 0.68%
inhibition [11]: 2.02%
inhibition [12]: 2.93%
inhibition [13]: 1.68%
inhibition [14]: 1.54%
inhibition [15]: 4.3%
inhibition [16]: 3.14%
inhibition [17]: 5.75%
inhibition [18]: 0.18%
inhibition [19]: 0.52%
inhibition [20]: 0.49%
